According to PubChem BioAssay AID1159580 (chemical genetic matrix, 2015):
About 2,000 (36%) of roughly 5,500 compounds were called active. Inconclusive results (about 18%) are left out. Cut-off read from the data, not from the text of the source: active = normalized growth mostly below about 0.91 (no sharp cut-off); inconclusive = no clear call, values can overlap the other calls; inactive = mostly above about 0.92. The list shows a part of the results.

Assay: chemical genetic growth profiling, strain panel (AID 1159580);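 note: tested at 20 µM; growth read once vehicle control cultures reached saturation at 30 °C; 1 = growth at the plate median or of vehicle wells; lower values mean less growth of the strain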
Settings: S. cerevisiae deletion strains, growth OD

Measured: normalized growth

COc1ccc([C@H]2Oc3c(I)c(OC)cc(OC)c3C[C@@H]2O)cc1OC
inactive: locus YAL021C, strain ccr4, active compounds read low 1.01 | locus YAL026C, strain drs2, active compounds read low 1.01 | locus YAL030W, strain snc1, active compounds read low 1.01 | locus YBL061C, strain skt5, active compounds read low 1.01 | locus YBR009C, strain hhf1, active compounds read low 1.01 | locus YBR021W, strain FUR4, active compounds read low 1 | locus YBR023C, strain chs3, active compounds read low 1.01 | locus YBR171W, strain sec66, active compounds read low 1.01 | locus YBR229C, strain ROT2, active compounds read low 1 | locus YBR231C, strain swc5, active compounds read low 1.01 | locus YBR279W, strain paf1, active compounds read low 1.03 | locus YCL011C, strain gbp2, active compounds read low 1.02 | locus YCL016C, strain dcc1, active compounds read low 1.02 | locus YCL029C, strain bik1, active compounds read low 1.03 | locus YCL061C, strain MRC1, active compounds read low 1.02 | locus YCL069W, strain vba3, active compounds read low 1.02 | locus YCR088W, strain abp1, active compounds read low 1.01 | locus YDL005C, strain med2, active compounds read low 1.01 | locus YDL035C, strain GPR1, active compounds read low 1.07 | locus YDL040C, strain nat1, active compounds read low 1.01 | locus YDL074C, strain BRE1, active compounds read low 1.1 | locus YDL101C, strain DUN1, active compounds read low 1 | locus YDL134C, strain PPH21, active compounds read low 1.03 | locus YDL185W, strain tfp1, active compounds read low 1.03 | locus YDL192W, strain arf1, active compounds read low 1.04 | locus YDR001C, strain nth1, active compounds read low 1.02 | locus YDR069C, strain doa4, active compounds read low 1.01 | locus YDR101C, strain arx1, active compounds read low 1.04 | locus YDR137W, strain rgp1, active compounds read low 0.982 | locus YDR150W, strain NUM1, active compounds read low 1.02 | locus YDR159W, strain sac3, active compounds read low 0.98 | locus YDR162C, strain NBP2, active compounds read low 1.04 | locus YDR195W, strain ref2 1.01 | locus YDR297W, strain sur2, active compounds read low 1.01 | locus YDR318W, strain mcm21, active compounds read low 1.02 | locus YDR334W, strain swr1, active compounds read low 1.02 | locus YDR335W, strain msn5, active compounds read low 1.01 | locus YDR388W, active compounds read low 1.02 | locus YDR392W, strain spt3, active compounds read low 0.895 | locus YDR502C, strain sam2, active compounds read low 1.02 | locus YEL003W, strain gim4, active compounds read low 1.01 | locus YEL037C, strain rad23, active compounds read low 1.01 | locus YEL061C, strain CIN8 (second series), active compounds read low 1.02 | locus YER015W, strain faa2, active compounds read low 1.02 | locus YER016W, strain bim1, active compounds read low 1 | locus YER110C, active compounds read low 1 | locus YER111C, strain swi4, active compounds read low 1.01 | locus YER155C, strain BEM2 (second series), active compounds read low 1 | locus YER155C, strain BEM2, active compounds read low 0.996 | locus YER167W, strain BCK2, active compounds read low 1.01 | locus YFR010W, strain ubp6, active compounds read low 1.01 | locus YGL078C, strain dbp3, active compounds read low 0.999 | locus YGL086W, strain mad1, active compounds read low 0.997 | locus YGL167C, strain pmr1, active compounds read low 1.01 | locus YGL173C, strain kem1, active compounds read low 1.01 | locus YGL227W, strain vid30, active compounds read low 1.02 | locus YGL240W, strain doc1, active compounds read low 1.01 | locus YGL248W, strain PDE1, active compounds read low 1.04 | locus YGL253W, strain hxk2, active compounds read low 1.01 | locus YGR135W, strain pre9, active compounds read low 1.03 | locus YGR252W, strain gcn5, active compounds read low 1.06 | locus YHR013C, strain ard1, active compounds read low 1.02 | locus YHR027C, strain rpn1, active compounds read low 1.01 | locus YHR030C, strain SLT2, active compounds read low 1 | locus YHR079C, strain IRE1 (second series), active compounds read low 1.01 | locus YHR094C, strain hxt1, active compounds read low 1.01 | locus YHR129C, strain ARP1, active compounds read low 1.03 | locus YHR142W, strain chs7, active compounds read low 1.03 | locus YHR200W, strain rpn10, active compounds read low 1.07 | locus YIL066C, strain RNR3, active compounds read low 1.02 | locus YIL073C, strain SPO22, active compounds read low 1.08 | locus YIL125W, strain kgd1, active compounds read low 1.03 | locus YIR030C, strain dcg1, active compounds read low 1.03 | locus YJL092W, strain hpr5, active compounds read low 1.01 | locus YJL095W, strain BCK1 (second series), active compounds read low 1.02 | locus YJL095W, strain BCK1, active compounds read low 1.05 | locus YJL115W, strain asf1, active compounds read low 1.02 | locus YJL129C, strain trk1, active compounds read low 1.02 | locus YJL134W, strain LCB3, active compounds read low 1 | locus YJL154C, strain vps35, active compounds read low 1.01 | locus YJL164C, strain tpk1, active compounds read low 1.01 | locus YJL166W, strain qcr8, active compounds read low 1.01 | locus YJL168C, strain set2, active compounds read low 1.02 | locus YJL187C, strain SWE1 (second series), active compounds read low 1 | locus YJL187C, strain SWE1, active compounds read low 1.01 | locus YJR075W, strain HOC1, active compounds read low 1.03 | locus YKL009W, strain mrt4, active compounds read low 0.912 | locus YKL068W, active compounds read low 0.976 | locus YKL085W, strain MDH1 (second series), active compounds read low 0.971 | locus YKL085W, strain MDH1, active compounds read low 0.971 | locus YKL160W, strain elf1, active compounds read low 1.02 | locus YKR001C, strain vps1, active compounds read low 1.06 | locus YKR026C, strain gcn3, active compounds read low 1 | locus YKR091W, strain srl3, active compounds read low 1.01 | locus YLL001W, strain dnm1, active compounds read low 1.02 | locus YLL026W, active compounds read low 1 | locus YLL041C, strain sdh2, active compounds read low 1.01 | locus YLR027C, strain aat2, active compounds read low 1.01 | locus YLR039C, strain RIC1, active compounds read low 1.2 | locus YLR058C, strain SHM2, active compounds read low 1.02 | locus YLR102C, strain apc9, active compounds read low 1.01 | locus YLR221C, strain rsa3, active compounds read low 1.02 | locus YLR258W, strain gsy2, active compounds read low 1 | locus YLR262C, strain YPT6 (second series), active compounds read low 1.01 | locus YLR268W, strain sec22, active compounds read low 1.05 | locus YLR320W, strain mms22, active compounds read low 1.03 | locus YLR330W, strain CHS5, active compounds read low 1.02 | locus YLR342W, strain FKS1 (second series), active compounds read low 1.06 | locus YLR342W, strain FKS1, active compounds read low 1.01 | locus YLR357W, strain rsc2, active compounds read low 1.03 | locus YLR370C, strain arc18, active compounds read low 1.01 | locus YLR371W, strain rom2, active compounds read low 1.05 | locus YLR384C, strain iki3, active compounds read low 1.01 | locus YLR418C, strain cdc73, active compounds read low 1.05 | locus YML016C, strain PPZ1, active compounds read low 1.01 | locus YML032C, strain rad52, active compounds read low 1.03 | locus YML120C, strain ndi1, active compounds read low 1.01 | locus YML124C, strain tub3, active compounds read low 1.02 | locus YMR058W, strain fet3, active compounds read low 1.01 | locus YMR078C, strain ctf18, active compounds read low 1.01 | locus YMR125W, strain sto1, active compounds read low 1.03 | locus YMR129W, active compounds read low 1.01 | locus YMR205C, strain PFK2, active compounds read low 1.01 | locus YMR223W, strain ubp8, active compounds read low 1.06 | locus YMR231W, strain pep5, active compounds read low 1 | locus YMR263W, strain SAP30, active compounds read low 1.04 | locus YMR307W, strain GAS1, active compounds read low 1.2 | locus YNL067W, strain RPL9B, active compounds read low 1.02 | locus YNL071W, strain lat1, active compounds read low 1.01 | locus YNL128W, strain TEP1, active compounds read low 1.04 | locus YNL209W, strain ssb2, active compounds read low 1.04 | locus YNL233W, strain BNI4, active compounds read low 1.04 | locus YNL248C, strain rpa49, active compounds read low 1.01 | locus YNL250W, strain rad50, active compounds read low 0.961 | locus YNL271C, strain bni1, active compounds read low 1.03 | locus YNL298W, strain CLA4, active compounds read low 0.985 | locus YNL307C, strain MCK1, active compounds read low 1.01 | locus YNL322C, strain KRE1 (second series), active compounds read low 1.01 | locus YNR049C, strain mso1, active compounds read low 1.01 | locus YNR052C, strain pop2, active compounds read low 1.01 | locus YOL006C, strain TOP1, active compounds read low 1.23 | locus YOL012C, strain htz1 0.906 | locus YOL147C, strain pex11, active compounds read low 1.02 | locus YOR001W, strain rrp6, active compounds read low 0.997 | locus YOR061W, strain CKA2, active compounds read low 0.999 | locus YOR069W, strain VPS5, active compounds read low 1.02 | locus YOR070C, strain gyp1, active compounds read low 1.02 | locus YOR080W, strain dia2, active compounds read low 1.01 | locus YOR083W, strain WHI5, active compounds read low 1.03 | locus YOR106W, strain vam3, active compounds read low 1.03 | locus YOR136W, strain idh2, active compounds read low 1.02 | locus YOR144C, strain elg1, active compounds read low 1.04 | locus YOR184W, strain ser1, active compounds read low 1.08 | locus YOR265W, strain rbl2, active compounds read low 1 | locus YOR270C, strain vph1, active compounds read low 1.04 | locus YOR290C, strain snf2, active compounds read low 1.01 | locus YOR316C, strain cot1, active compounds read low 1.04 | locus YPL051W, strain arl3, active compounds read low 0.993 | locus YPL055C, strain LGE1, active compounds read low 1.12 | locus YPL078C, strain atp4, active compounds read low 1.02 | locus YPL106C, strain sse1, active compounds read low 1.01 | locus YPL240C, strain hsp82, active compounds read low 1.01 | locus YPR119W, strain clb2, active compounds read low 1.03 | locus YPR141C, strain kar3, active compounds read low 1.02 | locus YPR163C, strain tif3, active compounds read low 1.02 | locus YPR167C, strain met16, active compounds read low 1.04 | strain wtn01, active compounds read low 1.02
